Results taken from PubChem BioAssay (EPA / NIEHS).
Inconclusive results are not listed. Activity calls are given as the source filed them. Rule for the calls, unless noted: active = hit-call score of the fitted dose curve at least 0.9, where 1 is the maximum; inactive = score below 0.9.

Legend:
[1] = ATG_PPRE_CIS: Attagene CIS-FACTORIAL HepG2 Assay for human Peroxisome Proliferator-activated Response Element (PPRE) (AID 2282958); conditions: HepG2 PPRE cis-element reporter, Attagene transcription factor profiling; actives raise or lower the signal
Method in brief: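 Multiplexed reporter transcription units under cis-regulatory promoters were transfected into HepG2 cells to capture endogenous factor activity. A 24 h incubation preceded RNA isolation and fluorescent RT-PCR fragment analysis.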

[2] = ATG_RORE_CIS: Attagene CIS-FACTORIAL HepG2 Assay for human RAR-related Orphan Receptor Element (RORE) (AID 2282959); conditions: HepG2 Attagene cis-factorial RORE reporter, mRNA; actives raise or lower the signal
Method in brief: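 Fluorescence intensity of reporter-specific cDNA fragments, separated by capillary electrophoresis, gives the signal. Source: HepG2 liver cells transiently transfected with cis-element reporters and exposed 24 h; DMSO-normalized bidirectional fit.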

[3] = ATG_Sox_CIS: Attagene CIS-FACTORIAL HepG2 Assay for human SRY-box transcription factor (SOX) (AID 2282960); conditions: HepG2 Attagene cis-factorial SOX reporter, mRNA; actives raise or lower the signal
Method in brief: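 After 24 h of chemical treatment, transfected HepG2 reporter cells are lysed for total RNA. Transcript levels come from RT-PCR with labelled primer extension and capillary electrophoresis, analysed bidirectionally versus DMSO.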

[4] = target: Transcription factor Sp1 (Homo sapiens) (UniProt P08047); assay: ATG_Sp1_CIS: Attagene CIS-FACTORIAL HepG2 Assay for human Specificity Protein 1 (Sp1) (AID 2282961); conditions: HepG2 Sp1 cis-reporter transcription, actives raise or lower the signal
Transcription factor Sp1 (Homo sapiens), sequence (P08047 whole entry, looked up): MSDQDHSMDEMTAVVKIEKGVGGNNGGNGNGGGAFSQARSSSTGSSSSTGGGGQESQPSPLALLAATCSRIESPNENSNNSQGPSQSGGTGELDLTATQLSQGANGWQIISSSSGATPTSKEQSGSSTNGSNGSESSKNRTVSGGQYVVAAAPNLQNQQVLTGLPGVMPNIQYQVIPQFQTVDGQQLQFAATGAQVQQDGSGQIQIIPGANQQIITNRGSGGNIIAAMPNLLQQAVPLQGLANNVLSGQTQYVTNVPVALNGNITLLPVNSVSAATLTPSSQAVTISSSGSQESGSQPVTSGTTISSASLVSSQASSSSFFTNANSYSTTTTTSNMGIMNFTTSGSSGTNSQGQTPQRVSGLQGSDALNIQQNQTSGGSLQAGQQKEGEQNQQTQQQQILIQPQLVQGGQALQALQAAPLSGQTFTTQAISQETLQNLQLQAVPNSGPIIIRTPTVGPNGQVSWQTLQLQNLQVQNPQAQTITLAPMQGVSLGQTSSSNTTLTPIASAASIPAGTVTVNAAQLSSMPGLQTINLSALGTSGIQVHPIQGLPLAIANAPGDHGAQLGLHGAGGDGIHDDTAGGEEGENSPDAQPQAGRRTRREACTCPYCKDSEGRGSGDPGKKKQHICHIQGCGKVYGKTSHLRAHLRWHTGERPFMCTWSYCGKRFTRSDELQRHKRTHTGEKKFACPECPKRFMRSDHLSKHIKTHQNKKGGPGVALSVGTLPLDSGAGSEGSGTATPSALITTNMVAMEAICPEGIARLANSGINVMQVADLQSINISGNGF
Method in brief: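 Sp1-driven reporter mRNA, read as capillary electrophoresis fluorescence after RT-PCR, in transiently transfected HepG2 cells dosed for 24 h; signal change in either direction relative to DMSO.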

[5] = ATG_SREBP_CIS: Attagene CIS-FACTORIAL HepG2 Assay for human Sterol Regulatory Element Binding (SREBP) (AID 2282962); conditions: HepG2 Attagene cis-factorial SREBP reporter, mRNA; actives raise or lower the signal
Method in brief: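 Endogenous factor activity is measured in HepG2 through multiplexed reporter units under cis-element control. Following a 24 h incubation, reporter transcripts are reverse-transcribed, PCR-amplified and sized by capillary electrophoresis; activity is fitted in both directions relative to DMSO.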

[6] = target: Signal transducer and activator of transcription 3 (Homo sapiens) (UniProt P40763); assay: ATG_STAT3_CIS: Attagene CIS-FACTORIAL HepG2 Assay for human Signal Transducer and Activator of Transcription 3 (STAT3) (AID 2282963); conditions: HepG2, Attagene cis-factorial STAT3 reporter transcription; actives raise or lower the signal
Signal transducer and activator of transcription 3 (Homo sapiens), sequence (P40763 whole entry, looked up, the tested form may be a part): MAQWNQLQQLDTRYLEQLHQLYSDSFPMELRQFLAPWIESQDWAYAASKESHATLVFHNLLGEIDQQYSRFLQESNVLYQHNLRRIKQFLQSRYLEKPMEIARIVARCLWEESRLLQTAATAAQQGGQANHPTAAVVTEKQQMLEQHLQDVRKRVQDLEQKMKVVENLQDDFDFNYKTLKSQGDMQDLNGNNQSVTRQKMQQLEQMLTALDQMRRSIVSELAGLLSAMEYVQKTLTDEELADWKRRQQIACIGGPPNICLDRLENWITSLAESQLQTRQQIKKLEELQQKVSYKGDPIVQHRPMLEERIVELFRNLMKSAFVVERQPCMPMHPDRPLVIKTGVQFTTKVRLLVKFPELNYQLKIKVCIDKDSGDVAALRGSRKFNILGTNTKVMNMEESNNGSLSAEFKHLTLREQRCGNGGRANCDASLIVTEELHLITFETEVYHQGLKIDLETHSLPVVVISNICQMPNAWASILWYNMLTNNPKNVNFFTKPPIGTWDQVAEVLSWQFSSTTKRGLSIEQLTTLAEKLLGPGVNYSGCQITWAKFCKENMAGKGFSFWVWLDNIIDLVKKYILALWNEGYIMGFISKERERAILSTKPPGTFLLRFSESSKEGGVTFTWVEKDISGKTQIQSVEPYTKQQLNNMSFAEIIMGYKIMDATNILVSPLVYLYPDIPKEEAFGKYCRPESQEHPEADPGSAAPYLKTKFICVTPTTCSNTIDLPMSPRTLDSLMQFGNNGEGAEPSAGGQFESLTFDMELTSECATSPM
Method in brief: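 Readout: fluorescent reporter mRNA fragments resolved by capillary electrophoresis. Setup: HepG2 transfected with MRTUs reporting endogenous transcription-factor activity, dosed 24 h. Gain or loss of signal fitted bidirectionally against DMSO control.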

[7] = ATG_TA_CIS: Attagene CIS-FACTORIAL HepG2 Assay for human TA Basal Promoter (AID 2282964); conditions: HepG2 Attagene CIS-factorial TA basal promoter reporter; actives raise or lower the signal
Method in brief: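 Fluorescence from labelled RT-PCR reporter fragments, separated by capillary electrophoresis, gives the signal. Cells: HepG2 transiently carrying multiple reporter units, 24 h chemical dosing. Gain or loss relative to DMSO.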

[8] = ATG_TCF_b_cat_CIS: Attagene CIS-FACTORIAL HepG2 Assay for human T-Cell-Factor with beta-catenin (TCF/b-cat) (AID 2282965); conditions: HepG2 TCF/beta-catenin cis-reporter transcription, actives raise or lower the signal
Method in brief: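 HepG2, transient MRTU transfection, cis-element-driven reporters (endogenous TFs). 24 h compound exposure. Readout: reporter mRNA by RT-PCR + 6-FAM primer extension, HpaI digest, capillary electrophoresis. Gain/loss fit vs DMSO baseline.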

[9] = ATG_TAL_CIS: Attagene CIS-FACTORIAL HepG2 Assay for human TAL Basal Promoter (AID 2282966); conditions: HepG2 Attagene cis-factorial TAL promoter reporter; actives raise or lower the signal;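 note: background control endpoint measuring basal TAL promoter reporter mRNA not a specific factor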
Method in brief: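 After 24 hours of chemical exposure, transfected HepG2 cells yielded RNA that was converted to 6-FAM-labelled, HpaI-digested reporter fragments for capillary electrophoresis. Values derive from bidirectional fitting against DMSO controls.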

[10] = ATG_TGFb_CIS: Attagene CIS-FACTORIAL HepG2 Assay for human Transforming Growth Factor (TGF) (AID 2282967); conditions: HepG2 Attagene CIS TGFb reporter, mRNA transcription; actives raise or lower the signal
Method in brief: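 Bidirectional fitting relative to DMSO gave the endpoint. Underlying data: reporter mRNA from HepG2 cells carrying transiently transfected cis-regulated reporter constructs, harvested 24 h after dosing and analyzed by RT-PCR and capillary electrophoresis.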

[11] = ATG_VDRE_CIS: Attagene CIS-FACTORIAL HepG2 Assay for human Vitamin D Receptor Element (VDRE) (AID 2282968); conditions: HepG2 VDRE cis-reporter transcription, actives raise or lower the signal
Method in brief: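 Transient MRTU transfection of HepG2, 24 h compound exposure. Readout: reporter transcripts via RT-PCR and capillary electrophoresis, fluorescence. Bidirectional fit vs DMSO.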

[12] = target: Nuclear receptor subfamily 1 group I member 3 (Homo sapiens) (UniProt Q14994); assay: ATG_CAR_TRANS: Attagene TRANS-FACTORIAL HepG2 Assay for human Constitutive Androstane Receptor (CAR) (AID 2282969; active = hit-call score of the fitted dose curve at least 0.9, where 1 is the maximum;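 note: activators raise reporter mRNA above DMSO so AC50 marks induction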); conditions: HepG2 Attagene TRANS-FACTORIAL CAR reporter
Nuclear receptor subfamily 1 group I member 3 (Homo sapiens), sequence (Q14994 whole entry, looked up, the tested form may be a part): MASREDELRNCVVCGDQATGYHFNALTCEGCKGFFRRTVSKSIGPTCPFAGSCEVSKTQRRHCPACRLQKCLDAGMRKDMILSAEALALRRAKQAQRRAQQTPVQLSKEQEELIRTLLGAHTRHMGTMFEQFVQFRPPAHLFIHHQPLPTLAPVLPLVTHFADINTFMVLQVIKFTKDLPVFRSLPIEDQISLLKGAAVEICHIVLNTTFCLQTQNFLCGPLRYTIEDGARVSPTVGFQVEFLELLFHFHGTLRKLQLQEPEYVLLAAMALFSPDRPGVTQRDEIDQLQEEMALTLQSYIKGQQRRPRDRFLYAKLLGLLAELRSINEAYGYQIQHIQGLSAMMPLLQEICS
Method in brief: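 Transiently transfected HepG2, multiplex TRANS reporters (CAR-Gal4 chimera driving GAL4-UAS reporter). 24 h dosing. Readout: reporter transcript by RT-PCR + capillary electrophoresis, fluorescence intensity; positive direction vs DMSO.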

[13] = target: Estrogen receptor (Homo sapiens) (UniProt P03372); assay: ATG_ERa_TRANS: Attagene TRANS-FACTORIAL HepG2 Assay for human Estrogen Receptor alpha (ERa) (AID 2282970; active = hit-call score of the fitted dose curve at least 0.9, where 1 is the maximum); conditions: HepG2 Attagene TRANS ERa GAL4 reporter, mRNA
Estrogen receptor (Homo sapiens), sequence (P03372 whole entry, looked up, the tested form may be a part): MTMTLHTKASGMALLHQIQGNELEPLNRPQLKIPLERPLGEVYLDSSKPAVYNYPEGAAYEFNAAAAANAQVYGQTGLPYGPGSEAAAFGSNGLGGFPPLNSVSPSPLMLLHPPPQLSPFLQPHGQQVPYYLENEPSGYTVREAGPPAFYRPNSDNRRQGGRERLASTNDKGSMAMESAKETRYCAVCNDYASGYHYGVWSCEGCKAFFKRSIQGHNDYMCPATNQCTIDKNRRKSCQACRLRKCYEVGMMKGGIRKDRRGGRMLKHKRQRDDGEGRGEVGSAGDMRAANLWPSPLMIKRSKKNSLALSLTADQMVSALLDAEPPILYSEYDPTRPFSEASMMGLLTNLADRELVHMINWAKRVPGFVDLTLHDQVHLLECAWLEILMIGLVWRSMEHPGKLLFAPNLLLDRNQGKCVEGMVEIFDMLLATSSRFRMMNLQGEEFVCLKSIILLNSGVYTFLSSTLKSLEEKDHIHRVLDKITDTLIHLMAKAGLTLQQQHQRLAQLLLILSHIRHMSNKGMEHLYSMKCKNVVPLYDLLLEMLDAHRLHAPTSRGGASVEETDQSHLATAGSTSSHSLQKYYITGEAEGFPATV
Method in brief: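 Liver-derived HepG2 cells expressing chimeric nuclear receptor-Gal4 proteins from transient transfection were exposed for 24 hours. Gain of reporter mRNA signal versus DMSO, read by capillary electrophoresis of FAM-labelled PCR products, was recorded.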

[14] = target: Steroid hormone receptor ERR1 (Homo sapiens) (UniProt P11474); assay: ATG_ERRa_TRANS: Attagene TRANS-FACTORIAL HepG2 Assay for human Estrogen-Related Receptor alpha (ERRa) (AID 2282971; active = hit-call score of the fitted dose curve at least 0.9, where 1 is the maximum); conditions: HepG2 Attagene TRANS reporter, ERRa transactivation
Steroid hormone receptor ERR1 (Homo sapiens), sequence (P11474 whole entry, looked up, the tested form may be a part): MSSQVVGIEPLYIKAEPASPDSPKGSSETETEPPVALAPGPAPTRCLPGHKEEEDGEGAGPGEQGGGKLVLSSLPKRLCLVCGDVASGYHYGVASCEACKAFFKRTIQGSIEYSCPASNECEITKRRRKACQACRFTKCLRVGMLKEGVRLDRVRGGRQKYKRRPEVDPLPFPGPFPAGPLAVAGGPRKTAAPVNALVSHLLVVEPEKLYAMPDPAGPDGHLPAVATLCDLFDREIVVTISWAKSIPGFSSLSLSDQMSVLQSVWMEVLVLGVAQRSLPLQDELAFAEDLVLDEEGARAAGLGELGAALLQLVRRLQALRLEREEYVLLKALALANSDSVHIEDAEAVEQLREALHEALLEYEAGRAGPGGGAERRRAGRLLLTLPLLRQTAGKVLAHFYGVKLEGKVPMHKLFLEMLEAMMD
Method in brief: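 Reporter transcript induction was quantified by RT-PCR and capillary electrophoresis of FAM-labelled, HpaI-cut products after 24 h treatment of HepG2 cells carrying transiently transfected GAL4-UAS reporter units and an exogenous ERRa-Gal4 fusion; activity scored as increase over DMSO.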

[15] = target: X-box-binding protein 1 (Homo sapiens) (UniProt P17861); assay: ATG_Xbp1_CIS: Attagene CIS-FACTORIAL HepG2 Assay for human X-box Binding Protein 1 (XBP1) (AID 2282972); conditions: HepG2 XBP1 cis-element reporter, Attagene multiplex; actives raise or lower the signal
X-box-binding protein 1 (Homo sapiens), sequence (P17861 whole entry, looked up): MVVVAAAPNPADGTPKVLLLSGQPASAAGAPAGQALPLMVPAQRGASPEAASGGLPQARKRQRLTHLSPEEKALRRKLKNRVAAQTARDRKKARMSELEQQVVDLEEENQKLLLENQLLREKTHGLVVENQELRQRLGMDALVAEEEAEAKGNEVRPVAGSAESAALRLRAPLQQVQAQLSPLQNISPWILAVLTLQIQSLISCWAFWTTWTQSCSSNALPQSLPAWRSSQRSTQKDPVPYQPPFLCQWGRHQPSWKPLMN
Method in brief: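 Multiplexed cis-reporter readout in transfected HepG2 liver cells. Exposure lasted 24 hours. Activity in either direction was fitted against DMSO as negative control and baseline.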

[16] = ATG_M_19_TRANS: Attagene TRANS-FACTORIAL HepG2 Assay for M19 Transcription Factor (Internal Marker) (AID 2282974; active = hit-call score of the fitted dose curve at least 0.9, where 1 is the maximum); conditions: HepG2 Attagene TRANS-FACTORIAL M19 internal marker reporter
Method in brief: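 Measured here: internal-marker reporter transcript from HepG2 cells transfected with MRTUs, harvested at 24 h. cDNA PCR products were 6-FAM labelled by primer extension, cut with HpaI for 2 h at 37 C, and resolved by CE.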

[17] = ATG_GAL4_TRANS: Attagene TRANS-FACTORIAL HepG2 Assay for GAL4 (Internal Marker) (AID 2282976; active = hit-call score of the fitted dose curve at least 0.9, where 1 is the maximum); conditions: HepG2 Attagene TRANS GAL4 internal marker reporter
Method in brief: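 First, HepG2 cells were transfected with reporter units under GAL4-UAS control. Next, they were treated with chemical for 24 h. Finally, RNA was reverse-transcribed, PCR-amplified, FAM-labelled and resolved by capillary electrophoresis, with induction scored against DMSO.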

[18] = target: Estrogen-related receptor gamma (Homo sapiens) (UniProt P62508); assay: ATG_ERRg_TRANS: Attagene TRANS-FACTORIAL HepG2 Assay for human Estrogen-Related Receptor gamma (ERRg) (AID 2282977; active = hit-call score of the fitted dose curve at least 0.9, where 1 is the maximum;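 note: hits increase reporter signal over DMSO so potencies reflect activators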); conditions: HepG2 Attagene TRANS reporter, ERRg transactivation
Estrogen-related receptor gamma (Homo sapiens), sequence (P62508 whole entry, looked up, the tested form may be a part): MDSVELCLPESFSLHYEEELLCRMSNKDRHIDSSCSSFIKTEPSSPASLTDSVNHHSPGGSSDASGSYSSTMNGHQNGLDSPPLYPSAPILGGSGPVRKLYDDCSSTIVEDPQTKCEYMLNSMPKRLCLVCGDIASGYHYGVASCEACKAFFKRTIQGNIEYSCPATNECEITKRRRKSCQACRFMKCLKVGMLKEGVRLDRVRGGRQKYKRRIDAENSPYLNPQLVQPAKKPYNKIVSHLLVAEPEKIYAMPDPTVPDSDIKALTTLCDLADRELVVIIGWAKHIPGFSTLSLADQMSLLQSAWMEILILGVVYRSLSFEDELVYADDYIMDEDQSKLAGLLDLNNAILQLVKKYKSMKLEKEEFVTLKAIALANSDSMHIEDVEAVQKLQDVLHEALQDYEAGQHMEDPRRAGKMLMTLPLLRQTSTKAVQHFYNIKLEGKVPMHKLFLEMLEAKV
Method in brief: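 Readout: fluorescent reporter-mRNA fragments resolved by capillary electrophoresis after RT-PCR and HpaI cut. Cells: transiently transfected HepG2 carrying GAL4-UAS reporters driven by exogenous NR-Gal4 chimeras, dosed 24 h. Activity fitted upward relative to DMSO baseline.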

[19] = target: Glucocorticoid receptor (Homo sapiens) (UniProt P04150); assay: ATG_GR_TRANS: Attagene TRANS-FACTORIAL HepG2 Assay for human Glucocorticoid Receptor (GR) (AID 2282978; active = hit-call score of the fitted dose curve at least 0.9, where 1 is the maximum;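 note: activators score as hits since higher reporter transcript over DMSO is fitted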); conditions: HepG2 Attagene TRANS GR reporter, mRNA transcription
Method in brief: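 Measurement of GAL4-UAS-driven reporter mRNA in human HepG2 liver cells 24 h post-dosing, using RT-PCR with fluorescent labelling and capillary electrophoresis; the transfected constructs report exogenous NR-GAL4 chimera activity, fitted upward against DMSO.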

[20] = target: Androgen receptor (Homo sapiens) (UniProt P10275); assay: ATG_AR_TRANS: Attagene TRANS-FACTORIAL HepG2 Assay for human Androgen Receptor (AR) (AID 2282973; active = hit-call score of the fitted dose curve at least 0.9, where 1 is the maximum); conditions: HepG2 Attagene TRANS-FACTORIAL AR reporter transcription
Androgen receptor (Homo sapiens), sequence (P10275 whole entry, looked up, the tested form may be a part): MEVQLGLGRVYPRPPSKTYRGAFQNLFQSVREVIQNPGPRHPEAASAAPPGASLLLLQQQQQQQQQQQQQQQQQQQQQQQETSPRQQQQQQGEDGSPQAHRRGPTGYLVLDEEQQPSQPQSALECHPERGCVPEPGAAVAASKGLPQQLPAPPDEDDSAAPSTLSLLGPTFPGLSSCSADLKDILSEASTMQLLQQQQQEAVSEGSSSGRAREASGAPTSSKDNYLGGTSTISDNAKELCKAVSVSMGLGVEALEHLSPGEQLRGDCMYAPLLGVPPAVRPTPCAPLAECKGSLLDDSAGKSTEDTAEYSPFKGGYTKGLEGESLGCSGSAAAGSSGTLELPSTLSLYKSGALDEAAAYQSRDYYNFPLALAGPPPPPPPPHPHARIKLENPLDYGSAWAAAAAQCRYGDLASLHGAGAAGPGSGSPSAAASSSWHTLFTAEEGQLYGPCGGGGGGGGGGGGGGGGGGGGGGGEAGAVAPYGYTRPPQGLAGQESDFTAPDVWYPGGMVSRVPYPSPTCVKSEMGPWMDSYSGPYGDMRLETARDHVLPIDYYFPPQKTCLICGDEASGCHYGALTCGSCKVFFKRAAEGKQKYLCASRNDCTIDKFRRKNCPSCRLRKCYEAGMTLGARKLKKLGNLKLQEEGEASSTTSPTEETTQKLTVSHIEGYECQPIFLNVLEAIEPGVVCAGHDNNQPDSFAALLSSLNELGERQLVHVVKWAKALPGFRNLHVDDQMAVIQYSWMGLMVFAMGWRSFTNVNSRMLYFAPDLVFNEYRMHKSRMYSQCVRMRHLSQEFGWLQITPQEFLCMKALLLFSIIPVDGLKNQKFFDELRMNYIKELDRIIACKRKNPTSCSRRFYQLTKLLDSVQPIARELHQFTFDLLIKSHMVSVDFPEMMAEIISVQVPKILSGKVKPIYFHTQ
Method in brief: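 Steps: transfect HepG2 with multiple GAL4-UAS reporter transcription units (TRANS format, exogenous NR-Gal4 protein); dose 24 h; isolate RNA, reverse-transcribe, PCR-amplify, FAM-label, HpaI-digest; resolve by capillary electrophoresis. Positive direction vs DMSO.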

Measured: AC50

BrCCBr
active: [13] 27.5 µM
not listed: [20]
inactive: all other assays above

ClCc1ccccn1
active: [15] 65.6 µM
not listed: [14] | [16] | [17] | [18] | [19] | [20]
inactive: all other assays above

CC(C)(OO)c1ccccc1
active: [13] 100 µM
not listed: [12] | [14] | [18] | [20]
inactive: all other assays above

CCN1CCC2(CC1)COc1cc3c(cc12)N(C(=O)c1ccc(-c2ccc(-c4nnc(C)o4)cc2C)cc1)CC3
active: [8] 6.25 µM
not listed: [18] | [19] | [20]
inactive: all other assays above

CCOP(=S)(OCC)Oc1ccc(S(C)=O)cc1 (configuration not stated)
active: [11] 31.2 µM
not listed: [9] | [14] | [17] | [19] | [20]
inactive: all other assays above

CCc1ccccc1C
not listed: [10] | [12] | [13] | [14]
inactive: all other assays above

CCOC(=O)CP(=O)(OCC)OCC
not listed: [9] | [11] | [12] | [13] | [18] | [19] | [20]
inactive: all other assays above

CC(C#N)CCC#N (configuration not stated)
not listed: [9] | [10] | [12] | [13] | [17] | [18] | [19] | [20]
inactive: all other assays above

CCC[CH2][Sn]([Cl])([Cl])[Cl]
not listed: [11] | [12] | [13] | [19] | [20]
inactive: all other assays above

COc1ccccc1OC
not listed: [10] | [12] | [14] | [16] | [17] | [20]
inactive: all other assays above

Oc1c(I)cc(I)cc1I
active: [1] 64.2 µM | [2] 31.1 µM | [3] 160 µM | [7] 55.8 µM | [8] 25.9 µM | [9] 76.1 µM | [11] 19 µM | [15] 33.6 µM
not listed: [10] | [12] | [14]
inactive: all other assays above

Cc1ccc2ccccc2c1C
not listed: [10] | [11] | [14] | [17] | [18] | [19]
inactive: all other assays above

O=C1CCCN1
not listed: [11] | [13] | [14] | [18] | [20]
inactive: all other assays above

COS(=O)(=O)c1ccc(C)cc1
not listed: [10] | [12] | [14] | [18]
inactive: all other assays above

O=[N+]([O-])c1ccc2c3c(cccc13)CC2
active: [11] 11.5 µM
not listed: [10] | [12] | [14] | [18] | [19] | [20]
inactive: all other assays above

ClCCBr
not listed: [11] | [16] | [19] | [20]
inactive: all other assays above

CC(Br)C(=O)O (configuration not stated)
not listed: [9] | [10] | [14] | [18] | [19] | [20]
inactive: all other assays above
